Bioassay records deposited in PubChem by Broad Institute.
In the library only some 2.8% were active in any assay of this set; here they are far more common.
dFosB activator = mouse delta FosB homodimer activation; activation, % at 25 µM; purified delta FosB, TAMRA-CDK5 oligo fluorescence polarization; percent of positive-control signal above neutral wells; 340,000 compounds, 0.99% hits; AID 493131;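 active = mean activation above about 17%, with every replicate also reaching it, limit read from the data, passing the limit was not always enough; inconclusive = only one of the two conditions met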
CDK5 p35 inh = blocks human CDK5/p35 kinase activity; Recombinant CDK5/p35, ADP-Glo luminescence, 60 min; 330,000 compounds, 0.01% hits; inhibition, % at 10 µM; AID 488839;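 active = highest replicate inhibition of at least 50% and at least 75% of replicates reaching 50%; inconclusive = only one of the two criteria met; inactive = both criteria failed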;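 also: plate controls were DMSO neutral control for no effect and GW8510 at 10 µM for full effect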
FGF22 binding = FGF22 (human) thermal shift binding; recombinant FGF22 thermal shift, SYPRO orange fluorescence; percent of sucrose octasulfate shift, DMSO zero; 340,000 compounds, 1.5% hits; activity (Tm shift, normalised), % at 9.99 µM; Q9HCT0;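 active = mean Tm shift, scaled 0 neutral to 100 positive control, at about 1.3% or above, every replicate too, limit read from the data; inconclusive = no clear call, values can overlap the other calls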
Target sequence (Q9HCT0 whole entry, looked up): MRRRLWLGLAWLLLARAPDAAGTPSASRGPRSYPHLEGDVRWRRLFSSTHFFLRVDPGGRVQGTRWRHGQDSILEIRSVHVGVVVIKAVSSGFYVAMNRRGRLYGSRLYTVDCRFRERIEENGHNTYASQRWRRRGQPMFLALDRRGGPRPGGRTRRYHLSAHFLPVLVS
PglD inh = inhibitors of Campylobacter jejuni PglD acetyltransferase; purified PglD enzyme, DTNB colorimetric CoA detection; inhibition, % at 12.5 µM; 360,000 compounds, 0.098% hits; AID 602405; in the data active = inhibition above about 16%, passing the limit was not always enough; inconclusive = no clear call, values can overlap the other calls
SIRT5 block = sirtuin-5 (human) deacylase inhibition | Purified SirT5, succinyl-peptide AMC, trypsin-coupled fluorescence | 330,000 compounds, 1.1% hits | inhibition, % at 15 µM | Q9NXA8; in the data active = inhibition above about 15%; inconclusive = no clear call, values can overlap the other calls
Target sequence (Q9NXA8 whole entry, looked up): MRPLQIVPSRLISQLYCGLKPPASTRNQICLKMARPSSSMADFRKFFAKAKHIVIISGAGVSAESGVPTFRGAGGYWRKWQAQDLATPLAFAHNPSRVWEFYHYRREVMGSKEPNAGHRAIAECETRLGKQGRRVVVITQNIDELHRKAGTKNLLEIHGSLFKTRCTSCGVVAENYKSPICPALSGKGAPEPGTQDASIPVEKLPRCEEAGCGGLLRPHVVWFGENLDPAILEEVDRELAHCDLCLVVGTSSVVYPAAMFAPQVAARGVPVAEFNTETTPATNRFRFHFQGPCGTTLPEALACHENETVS
PvdQ inh = P. aeruginosa PvdQ acylase inhibition; 340,000 compounds, 0.063% hits; inhibition, % at 10 µM; AID 488965; purified PvdQ acylase, fluorescence plate reader; in the data active = inhibition above about 30%, passing the limit was not always enough; inconclusive = no clear call, values can overlap the other calls;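 also: 0% = vehicle neutral wells and 100% = reference inhibitor wells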
An asterisk follows results filed as active; ? = inconclusive; · = no result shown; ! = not active in a repeat.

SMILES	dFosB activator	CDK5 p35 inh	FGF22 binding	PglD inh	SIRT5 block	PvdQ inh
Cc1ccc(-c2csc3ncnc(NS(=O)(=O)c4ccc(Cl)cc4)c23)cc1	1	1	0	-1	1	1
COc1ccccc1CNC(=O)C1CCC(CNS(=O)(=O)c2ccc(F)cc2)CC1 (stereo not drawn)	-9	0	0	-6	21*	1
COc1ccc2c(c1OC)CN(C)CCc1cc3c(cc1C(=O)C2)OCO3	2	-1	43*	·	0	5
Cn1c(-c2ccccc2)c[n+]2c1-c1ccccc1C2	-3	0	45*	·	-2	-14
O=C(Nc1ccc(F)c(Cl)c1)c1ccccc1	1	0	1	6	·	-11
COc1cc2[nH]c(=S)nc(NCCc3ccc(C)cc3)c2cc1OC	-6	1	0	·	-1	-9
CCOC(=O)CSc1nc2nc(Cl)c(Cl)nc2[nH]1	·	·	1	-6	-53	·
O=C(C1CCCC1)N1CC2(C1)[C@H](c1ccccc1)[C@@H](CO)N2Cc1ccc(Cl)cc1	·	·	·	·	31*	·
c1ccc(N2CCN(c3nc(-c4cccs4)nc4ccccc34)CC2)cc1	-5	1	43*	·	-3	-5
COc1ccc(OCCSc2nc(C)c(Cc3ccccc3)c(=O)[nH]2)cc1	-5	-4	0	·	-6	-4
C[C@@H](NC(=O)C[C@H]1C[C@@H]2c3cc(NC(=O)c4ccc5c(c4)OCO5)ccc3O[C@@H]2[C@H](CO)O1)c1ccccc1	·	·	·	-3	·	·
C[C@@H]1CN([C@H](C)CO)C(=O)c2cc(NC(=O)C3CCCCC3)ccc2O[C@@H](C)CCCCO[C@H]1CN(C)Cc1ccc2c(c1)OCO2	·	·	0	-3	-2	·
CC(N=Cc1cc([N+](=O)[O-])ccc1O)c1ccccc1 (stereo not drawn)	-1	-1	44*	3	3	-3
Cc1ccc2nc(C)cc(C(=O)OCC(=O)Nc3c(C)n(C)n(-c4ccccc4)c3=O)c2c1	-8	1	43*	·	2	-10
C[C@@H]1CCCCO[C@@H](CN(C)C(=O)Nc2ccc(C(F)(F)F)cc2)[C@@H](C)CN([C@H](C)CO)C(=O)c2cc(NC(=O)Nc3ccc(F)cc3)ccc2O1	·	·	0	·	1	·
COc1ccc(S(=O)(=O)Nc2ccc3c(c2)C(=O)N([C@H](C)CO)C[C@H](C)[C@H](CN(C)S(=O)(=O)c2c(C)noc2C)OCCCC[C@H](C)O3)cc1	·	·	-1	-1	2	·
CCc1nnc(NS(=O)(=O)c2ccc(NC(=O)c3ccccc3C)cc2)s1	-4	0	43*	1	2	9
CS(=O)(=O)N1[C@@H]2Cn3c(ccc(-c4ccccc4)c3=O)[C@H]1[C@@H](C(=O)NCC1CC1)[C@@H]2CO	·	·	0	1	-37	·
COc1cc(NC(=O)CN(C)S(=O)(=O)c2ccc(C)cc2)cc(OC)c1	-5	1	·	-3	·	-5
CC(C)CN(C[C@H]1N[C@H](CO)[C@@H]1c1ccccc1)C(=O)C1CCCCC1	·	·	·	·	22*	·
C[C@@H]1CN([C@H](C)CO)C(=O)c2cc(NS(=O)(=O)c3cccs3)ccc2O[C@@H]1CN(C)C	·	·	0	-3	3	·
CCO/C=C1/C(=O)N(Cc2ccccc2)C(=O)c2ccccc21	3	1	0	·	26*	-7
COc1ccc(OC)c(C2Nc3ccccc3NC3=C2C(=O)CC(C)(C)C3)c1 (stereo not drawn)	-6	0	0	1	20*	-9
CC(=O)Nc1ccc(NC(=O)c2ccccc2CCc2ccccc2)cc1	10	1	44*	·	-5	-18
Cc1cnc(C(=O)OCC(=O)Nc2cccc(S(=O)(=O)N3CCCCC3)c2)cn1	-1	0	0	·	28*	-4
SMILES	dFosB activator	CDK5 p35 inh	FGF22 binding	PglD inh	SIRT5 block	PvdQ inh
C[C@H](CO)N1C[C@H](C)[C@H](CN(C)Cc2ccc(Cl)c(Cl)c2)Oc2ccc(N(C)C)cc2C1=O	·	·	-1	-1	0	·
CCN(CC)P(=O)(Nc1ccccc1Br)c1ccc(N(C)C)cc1NC(=O)c1ccco1 (stereo not drawn)	-10	0	44*	·	0	3
CCOC(=O)/C=C(\C)Sc1cc(O)c2ccccc2c1O	-18	-1	0	6	2	-5
CCN1[C@@H]2c3ccc(C4=CCCCC4)c(=O)n3C[C@H]1[C@H](CO)[C@H]2C(=O)NCCOC	·	·	0	-3	-16	·
COc1ccc(C(=O)C2CCCN(C(=O)COc3ccc(C(C)=O)cc3)C2)cc1F (stereo not drawn)	-9	0	44*	·	-4	-12
CCN(CC)c1nc(-c2ccccn2)nc(-c2ccccc2)c1C#N	-17	-13	43*	·	0	-2
O=C(O)CCN=Cc1c(O)c2ccccc2oc1=O	-5	-7	43*	·	5	-23
COc1ccccc1N1CCN(C(=O)CCc2ccccc2)CC1	-1	2	0	-5	-3	-1
CC1(C)OC2CC3C4CCC5=CC(=O)CCC5(C)C4(F)C(O)CC3(C)C2(C(=O)CO)O1 (stereo not drawn)	-14	-8	44*	·	·	-11
C[C@H]1CN([C@@H](C)CO)C(=O)c2cc(NC(=O)NC3CCCCC3)ccc2O[C@@H]1CN(C)C(=O)NC1CCCCC1	·	·	0	4	-3	·
Cc1cc(C)c2sc(N(CCCN(C)C)C(=O)c3ccc(S(=O)(=O)N4CCc5ccccc5C4)cc3)nc2c1	100*	1	·	-6	·	-15
Cc1ccc(C(=O)OCC(=O)Nc2ccc(N(C)C)cc2)cc1NC(=O)c1ccco1	-14	-2	·	1	·	-12
CC(C)Cc1nc2sc3c(=O)n(N)cnc3c2c2c1COC(C)(C)C2	-8	-1	0	1	-2	-17
CN(C)c1ccc(/C=C/c2ccc3c4ccccc4ccc3[n+]2-c2ccccc2)cc1	112*	17	0	1	1	4
CC(C)(C)N1CC(C(=O)Nc2ccc(C(N)=O)cc2)CC1=O (stereo not drawn)	·	·	44*	·	·	·
Cc1ccc2nc(C)cc(Nc3ccc4c(c3)OCCO4)c2c1	31*	0	·	·	·	12
CCCCN1C(=O)C(=O)N(CC(=O)NC2CCCc3ccccc32)C1=O (stereo not drawn)	1	-4	44*	·	-2	-11
NC(=O)CNC(=O)c1cccc(Cl)c1	-9	0	0	-1	-4	-13
CCOC(=O)/C(C#N)=C/c1ccc(SC)cc1	5	1	0	·	0	45*
COc1ccc(NC(=O)Cc2c(C(=O)O)n(C)c3ccccc23)cc1OC	8	-1	43*	·	0	2
Cc1c(/C=N/Nc2nc3ccccc3[nH]2)c2ccccc2n1C	78*	1	0	-3	-3	-2
